Screens (PubChem)
Six1-Eya2 inh – inhibitors of human Six1/Eya2 interaction; activity change, % (no concentration beside the values); AlphaScreen GST-Six1/His-Eya2 binding, biochemical; stronger effect = lower value; Q15475+O00167; 360,000 tested, 0.56% active; in the data active = activity change below about -65%; inconclusive = mostly about -30% to -63%
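AlphaScreen with GST-Six1 and His-Eya2 (5X mix: 250 nM and 500 nM), glutathione donor and nickel acceptor beads; buffer 50 mM Tris pH 8.0, 300 mM NaCl, 1 mM TCEP; 1 h at 37 C in the dark.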
Eya2 phos inh – blocks the phosphatase activity of human Eya2; recombinant Eya2, OMFP fluorescence dephosphorylation (OMFP is methylfluorescein phosphate); Potency, µM (highest dose often 76.9 µM), for the others: at the highest dose activity, negative = inhibition, actives largely listed as inhibitors; 330,000 tested, 0.006% active; AID 488837; note: potency is the fitted concentration of half-maximal effect
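Eya2 protein (added as 0.2 uM solution) was preincubated with compound for 10 min at ambient temperature in 50 mM HEPES pH 7.5, 50 mM NaCl, 5 uM MgCl2, 0.05% BSA, 1 mM DTT. OMFP (added at 50 uM) then reacted 10 min; fluorescence read at 485/525 nm.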
GALK inhibitor – galactokinase (human) inhibition; P51570; Purified GALK, Kinase-Glo residual ATP luminescence; Potency, µM (titrated, usually from 57.5 µM), without a hit: at the top dose activity change, negative = inhibition, most hits filed as inhibitors; 270,000 tested, 0.007% active; AID 1868; note: potency is the fitted concentration of half-maximal effect
Target sequence (P51570 whole entry, looked up): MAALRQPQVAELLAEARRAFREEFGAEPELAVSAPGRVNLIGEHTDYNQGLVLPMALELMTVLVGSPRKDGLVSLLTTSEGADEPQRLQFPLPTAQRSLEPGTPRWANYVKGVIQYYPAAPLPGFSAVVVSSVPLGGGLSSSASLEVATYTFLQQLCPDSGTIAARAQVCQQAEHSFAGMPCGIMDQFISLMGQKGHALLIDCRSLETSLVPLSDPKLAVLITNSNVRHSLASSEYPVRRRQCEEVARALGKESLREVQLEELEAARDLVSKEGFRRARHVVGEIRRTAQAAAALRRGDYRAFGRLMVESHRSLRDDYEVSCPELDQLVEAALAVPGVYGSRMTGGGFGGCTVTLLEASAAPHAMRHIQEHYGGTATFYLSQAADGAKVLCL
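Human GALK (5 nM) with 35 uM ATP and 100 uM galactose in 20 mM HEPES pH 8.0, 5 mM MgCl2, 60 mM NaCl, 1 mM DTT, 0.01% BSA. After 1 h at room temperature, leftover ATP was read by Kinase-Glo Plus luminescence.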
TrxR1 substrate – substrates of rat thioredoxin reductase 1. O89049. purified TrxR1 substrate turnover, NADPH consumption readout. Potency, µM (top dose mostly 114 µM), inactives show at the top dose activity change, negative = substrate turnover. 390,000 tested, 0.01% active. AID 588456; note: potency is the fitted concentration of half-maximal effect; nearly all actives have a fitted effect of over 50% in size
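Rat TrxR1, dispensed at 90 nM, was prereduced with 400 uM NADPH (final) for 5 min at ~22 deg C, then incubated with compound 15 min before 400 uM selenite. A first-read NADPH fluorescence drop versus no-compound background flagged substrates.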
CtBP-E1A inh – blocks the CtBP interaction with E1A; activity change, % (no concentration beside the values); 340,000 tested, 0.49% active; AlphaScreen GST-E1A/His-CtBP binding, 1536-well; stronger effect = lower value; in the data active = activity change below about -65%; inconclusive = mostly about -30% to -63%
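Homogeneous bead-based format: GST-tagged E1A captured on glutathione donor beads, His-tagged CtBP on nickel acceptor beads; compounds precede bead addition by 2 h at 37 °C.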
TrxR1 inh – inhibitors of rat thioredoxin reductase 1; 390,000 tested, 1% active; recombinant rTrxR1, NADPH fluorescence consumption, selenite substrate; AID 588453; O89049; Potency, µM (doses to about 114 µM), inactives show top-dose activity change, negative = inhibition, hits mostly inhibitors; note: potency is the fitted concentration of half-maximal effect; nearly all actives have a fitted effect of over 65% in size
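Rat TrxR1 (90 nM in the dispensed reagent) was pre-reduced with 400 uM NADPH for 5 min at room temperature, then incubated with compound for 15 min. After 400 uM selenite was added, NADPH fluorescence (Ex 340/Em 450 nm) was followed for 8 min.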
* hit, by the source's call; [ ] = remark or other dose. An excerpt weighted towards active compounds, which were near 1.5% of everything screened. Unless noted, calls come from the whole dose curve; as a rule, active = well fitted curve in the direction sought with a large enough effect; inconclusive = small, poorly fitted or top-dose-only effect, or another doubt; inactive = no such curve, though single readings can be large; an effect the other way counts as inactive or inconclusive. % is set by controls: 0 for no effect and ±100 for the full control effect.

`COc1ccc(-c2c(C#Cc3ccsc3)c3ccccc3n2C)cc1` gave Six1-Eya2 inh -1.2, Eya2 phos inh 3.1%, TrxR1 substrate 14.4%[57.1 µM], CtBP-E1A inh -0.3 and TrxR1 inh 10µM*.
Screening COc1ccc(Cn2c(C)ccc2C)cc1 returned Six1-Eya2 inh -8.9, Eya2 phos inh 3.9%, GALK inhibitor 1.2%, TrxR1 substrate -0.9%, CtBP-E1A inh 3.6 and TrxR1 inh 31.6µM*.
CC(=O)c1ccc(NC(=O)COC(=O)c2ccccc2N=Nc2ccc(N(C)C)cc2)cc1 was read as Six1-Eya2 inh -68.5*, Eya2 phos inh -1.0%, GALK inhibitor -2.5%, TrxR1 substrate -6.3%, CtBP-E1A inh 0.0 and TrxR1 inh -6.7%.
For Cc1ccccc1-c1nc2c(=O)n(C)c(=O)nc-2n(C)n1 the results were TrxR1 substrate 12.6µM* and TrxR1 inh 14.1µM*.
`Oc1[nH]c2ccc(Br)cc2c1N=NC(=S)N1CCOCC1` gave Six1-Eya2 inh -78.1*, Eya2 phos inh -15.1%, GALK inhibitor -1.6%, TrxR1 substrate -13.7%, CtBP-E1A inh inconclusive and TrxR1 inh inconclusive.
For N#CC1=C(N)Oc2c(ccc3cccnc23)C1c1cccnc1 (stereo not given) the results were Six1-Eya2 inh -90.8*, Eya2 phos inh -8.6%, GALK inhibitor -0.1%, TrxR1 substrate 20.8%, CtBP-E1A inh -92.2* and TrxR1 inh 50.1µM*.
Cc1ccc(-c2nc3c(c(SCC(=O)N(C)c4ccccc4)n2)Cc2c(CO)cnc(C)c2O3)cc1 was read as TrxR1 substrate -6.5% and TrxR1 inh inconclusive.
`Cc1ccc(S(=O)(=O)NCC(C)n2nc(C)cc2C)cc1` (stereo not given) gave Six1-Eya2 inh 12.5, Eya2 phos inh 9.6%, GALK inhibitor -0.2%, TrxR1 substrate -1.1%, CtBP-E1A inh 0.2 and TrxR1 inh 0.8%.
Screening Cc1ccc(N2C(=O)CC(Sc3ccccc3C(=O)O)C2=O)cc1 (stereo not given) returned Six1-Eya2 inh 3.5, Eya2 phos inh -4.7%, GALK inhibitor -0.9%, TrxR1 substrate -5.9%, CtBP-E1A inh -7.5 and TrxR1 inh inconclusive.
For O=[N+]([O-])c1cccnc1S(=O)(=O)c1ccccc1 the results were Six1-Eya2 inh 8.8, Eya2 phos inh 9.0%, GALK inhibitor -6.8%, TrxR1 substrate 1.4%, CtBP-E1A inh 3.2 and TrxR1 inh 1.12µM*.
O=C(Nc1nc(-c2ccc(S(=O)(=O)N3CCCC3)cc2)cs1)c1cccs1 was read as Six1-Eya2 inh -73.3*, Eya2 phos inh -30.9%, GALK inhibitor 0.3%, TrxR1 substrate 7.6%[57.1 µM], CtBP-E1A inh -75.4* and TrxR1 inh 17.9%[57.1 µM].
`COC(=O)C1=CN(c2ccccc2OC)C(N)=C(C#N)C1c1cccc([N+](=O)[O-])c1` (stereo not given) gave Six1-Eya2 inh -19.7 and CtBP-E1A inh 2.0.
CCCCC(=O)NC(c1ccccc1)c1ccc2cccnc2c1O (stereo not given) was read as Six1-Eya2 inh -66.3*, Eya2 phos inh -5.8%, GALK inhibitor -0.8%, TrxR1 substrate -5.8%, CtBP-E1A inh inconclusive and TrxR1 inh -3.9%.
`O=C(Nc1cccc2cccnc12)C(Cl)(Cl)Cl` gave TrxR1 substrate -0.4% and TrxR1 inh 28.2µM*.
`COc1ccc2sc(N(Cc3cccnc3)C(=O)C3CCCCC3)nc2c1` gave TrxR1 substrate 0.0%[57.1 µM] and TrxR1 inh 1.6%[57.1 µM].
For COc1ccc(NC(=O)C2=C(C)C(=O)OC23CCN(C(C)C)CC3)cc1Cl the results were TrxR1 substrate 2.6%[57.1 µM] and TrxR1 inh 5.9%[57.1 µM].
For COc1cccc(/C=N/NC(=O)CNC(=O)c2cccs2)c1O the results were Six1-Eya2 inh -85.3*, Eya2 phos inh 4.3%, GALK inhibitor -0.7%, TrxR1 substrate -1.0%, CtBP-E1A inh -89.2* and TrxR1 inh 10.7%.
For COC(CN(C(=O)CCl)C(C(=O)NC1CCCCC1)c1ccccc1C)OC (stereo not given) the results were Six1-Eya2 inh 0.5, Eya2 phos inh 1.2%, GALK inhibitor 3.7%, TrxR1 substrate 2.4%, CtBP-E1A inh -4.9 and TrxR1 inh 39.8µM*.
`O=C(NC1CCCC1)C(c1ccc(Cl)cc1)N(Cc1ccc(F)cc1)C(=O)CCl` (stereo not given) gave Six1-Eya2 inh -12.9, Eya2 phos inh -5.3%, GALK inhibitor 1.1%, TrxR1 substrate 4.4%, CtBP-E1A inh -2.7 and TrxR1 inh 12.6µM*.
For N#CC1=C(N)C2=CCCC[C@H]2[C@H](c2ccccc2)C1(C#N)C#N the results were Six1-Eya2 inh -9.5, Eya2 phos inh -11.3%, GALK inhibitor -1.3%, TrxR1 substrate -1.3%, CtBP-E1A inh -5.2 and TrxR1 inh inconclusive.
Screening CCN(CC)C(=O)c1sc(NC(=O)Cc2cccs2)c(C#N)c1C returned Six1-Eya2 inh 2.7, Eya2 phos inh -9.6%, GALK inhibitor 7.3%, TrxR1 substrate 1.4%, CtBP-E1A inh 16.3 and TrxR1 inh 14.8%.
For CCOc1ccc(Br)cc1CNc1ccc2c(c1)OCCO2 the results were Six1-Eya2 inh -77.0*, Eya2 phos inh -15.7%, GALK inhibitor 1.2%, TrxR1 substrate -3.0%, CtBP-E1A inh inconclusive and TrxR1 inh -6.9%[57.1 µM].
For Cc1ccc(NC(=O)CCC(=O)N2Cc3ccccc3Oc3ncccc32)cc1Cl the results were TrxR1 substrate 2.3% and TrxR1 inh 32.2%.
Cc1ccc2cc(C3C(C#N)=C(N)Oc4c3ccc3cccnc43)c(=O)[nH]c2c1 (stereo not given) was read as Six1-Eya2 inh -71.7*, Eya2 phos inh 12.7%, GALK inhibitor 1.9%, TrxR1 substrate -0.1%[57.1 µM], CtBP-E1A inh -93.7* and TrxR1 inh 12.6µM*.
For O=C(Nc1nc(-c2ccc(S(=O)(=O)N3CCCCCC3)cc2)cs1)c1cccs1 the results were Six1-Eya2 inh inconclusive, Eya2 phos inh 1.8%, GALK inhibitor 2.5%, TrxR1 substrate 11.2%[57.1 µM], CtBP-E1A inh -70.0* and TrxR1 inh 21.6%[57.1 µM].
CC(=O)Nc1cccc(C(=O)OCC(=O)NC2CCCCCCC2)c1 was read as Six1-Eya2 inh -0.6, Eya2 phos inh -7.3%, TrxR1 substrate 12.5%, CtBP-E1A inh -0.7 and TrxR1 inh 26.2%.
